A selection: hits, their analogues and other compounds. The true share with any hit is near 8.7%.
12-LOX inh: Primary qHTS assay for inhibitors of human arachidonate 12S-lipoxygenase (ALOX12): Round 2. Polyunsaturated fatty acid lipoxygenase ALOX12 (Homo sapiens), P18054. purified 12hLO, xylenol orange hydroperoxide absorbance. Potency, µM (highest dose often 108 µM), for inactives: at the highest dose activity change, negative = inhibition, actives largely listed as inhibitors. AID 1671190, 2021. actives 1.1% (n = 580,000); note: % is set by controls: 0 for no effect and ±100 for the full control effect
Target sequence (P18054 whole entry, looked up): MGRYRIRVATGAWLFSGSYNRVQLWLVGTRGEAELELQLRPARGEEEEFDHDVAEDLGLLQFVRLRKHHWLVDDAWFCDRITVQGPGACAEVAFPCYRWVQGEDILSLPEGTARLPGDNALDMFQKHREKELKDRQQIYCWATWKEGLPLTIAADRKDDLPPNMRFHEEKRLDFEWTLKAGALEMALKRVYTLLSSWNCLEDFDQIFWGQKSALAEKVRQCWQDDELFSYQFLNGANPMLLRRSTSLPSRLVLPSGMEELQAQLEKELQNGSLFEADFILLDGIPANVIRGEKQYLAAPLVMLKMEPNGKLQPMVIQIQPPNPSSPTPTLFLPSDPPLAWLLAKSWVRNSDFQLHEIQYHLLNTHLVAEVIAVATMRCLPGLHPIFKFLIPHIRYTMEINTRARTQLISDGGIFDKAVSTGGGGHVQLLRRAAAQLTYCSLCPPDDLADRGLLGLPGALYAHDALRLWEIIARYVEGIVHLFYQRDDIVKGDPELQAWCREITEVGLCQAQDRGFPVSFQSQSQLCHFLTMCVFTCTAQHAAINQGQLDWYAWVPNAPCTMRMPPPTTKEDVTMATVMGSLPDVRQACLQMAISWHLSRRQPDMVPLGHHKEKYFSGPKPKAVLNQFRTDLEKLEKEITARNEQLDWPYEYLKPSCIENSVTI
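Purified human 12hLO at 150 nM in 25 mM Hepes, 0.01% Triton X-100, pH 7.0, preincubated 15 min at room temperature with compound. Reaction started with 40 uM arachidonic acid, 30 min at room temperature. Hydroperoxide measured by Fe-xylenol orange, 573/405 nm absorbance ratio.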
Sfp inh: qHTS Assay for Inhibitors of Bacillus subtilis Sfp phosphopantetheinyl transferase (PPTase). Biochemical Sfp PPTase activity, qHTS. 4'-phosphopantetheinyl transferase ffp (Bacillus subtilis), Q9F4F7. actives 3.5% (n = 310,000). AID 1490, 2009. Potency, µM, without a hit: largest response in the series, negative = inhibition, actives largely listed as inhibitors;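 note: the enzyme is Sfp with the accession as filed and its product quenches rhodamine fluorescence; 0% = enzyme reaction without inhibitor and -100% = no enzyme wells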
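Compounds were incubated with enzyme (final 15 nM) for 15 min at room temperature before substrate addition started the reaction. Fluorescence at 525 nm excitation, 598 nm emission was recorded immediately and after 30 minutes.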
G9a inh: qHTS Assay for Inhibitors of Histone Lysine Methyltransferase G9a; Histone-lysine N-methyltransferase EHMT2 (Homo sapiens), Q96KQ7; G9a H3K9 monomethylation, AlphaScreen, 2 h; Potency, µM (titrated, usually from 102 µM), without a hit: at the highest dose activity, negative = inhibition, hits mostly inhibitors; actives 8.8% (n = 350,000); note: % is set by controls: 0 for no effect and ±100 for the full control effect; nearly all actives have a fitted effect of over 75% in size
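G9a (20 nM) preincubated 15 min RT with compounds, then 500 nM biotinylated H3K9 peptide and 20 uM SAM added; 2 h RT reaction. Monomethyl-H3K9 product detected by AlphaScreen with anti-H3K9me1 antibody, streptavidin donor and anti-rabbit IgG acceptor beads.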
JMJD2A Tudor: qHTS Assay for Inhibitors of JMJD2A-Tudor Domain; Lysine-specific demethylase 4A (Homo sapiens), O75164; AID 504339, 2011; AlphaScreen JMJD2A-Tudor / H3K4me3 peptide binding; actives 4.4% (n = 390,000); Potency, µM (top dose mostly 114 µM), inactives show at the top dose activity change, negative = inhibition, most hits filed as inhibitors; note: % is set by controls: 0 for no effect and ±100 for the full control effect; nearly all actives have a fitted effect of over 50% in size
HP1b binding inh: HTS for Inhibitors of HP1-beta Chromodomain Interactions with Methylated Histone Tails | AlphaScreen HP1-beta / biotin-H3K9me3 peptide binding | Potency, µM (titrated, usually from 114 µM), for inactives: at the highest dose activity change, negative = inhibition, hits mostly inhibitors | actives 0.56% (n = 390,000); note: nearly all actives have a fitted effect of over 70% in size
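HP1-beta protein (50 nM final) preincubated 30 min at room temperature with biotinylated H3(1-18)K9me3 peptide (50 nM) in PBS pH 7.4, 0.01% Tween-20, then compound added for 30 min. AlphaScreen streptavidin donor/nickel chelate acceptor beads (10 ug/mL final), 30 min dark, luminescence read.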
BAZ2B inh: qHTS Assay for Inhibitors of BAZ2B | Bromodomain adjacent to zinc finger domain protein 2B (Homo sapiens), Q9UIF8 | AlphaScreen BAZ2B-H3K14Ac peptide displacement | Potency, µM (titrated, usually from 114 µM), for the others: at the highest dose activity change, negative = inhibition, hits mostly inhibitors | actives 4.4% (n = 360,000) | AID 504333, 2011; note: % is set by controls: 0 for no effect and ±100 for the full control effect; nearly all actives have a fitted effect of over 60% in size
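AlphaScreen luminescence quantifies BAZ2B engagement of H3K14Ac peptide; the protein and biotinylated peptide are both at 50 nM final, buffer PBS pH 7.4 with 0.01% Tween-20, all steps at room temperature.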
* = called active by the depositor; ? = inconclusive; . = no result shown; [ ] = another dose, or the depositor's remark. Calls come from the whole dose curve; as a rule, active = well fitted curve in the direction sought with a large enough effect; inconclusive = small, poorly fitted or top-dose-only effect, or another doubt; inactive = no such curve, though single readings can be large; an effect the other way counts as inactive or inconclusive. Potency is the fitted concentration of half-maximal effect.

SMILES	12-LOX inh	Sfp inh	G9a inh	JMJD2A Tudor	HP1b binding inh	BAZ2B inh
COc1ccccc1N(C(C)=O)C1=C(Cl)C(=O)c2ccccc2C1=O	14µM*	.	.	.	.	.
O=C(O)CN1C(=O)/C(=C\c2cccc(OCc3ccc(Cl)cc3Cl)c2)SC1=S	25µM*	79µM*	.	50µM*	?	79µM*
CCn1c(COc2ccc(OC)cc2)nnc1SC(C)C(=O)Nc1ccc2c(c1)OCO2 (stereo not drawn)	12%	.	.	.	.	.
Cc1ccc(-c2nc(S(=O)(=O)c3ccc(C)cc3)c(N3CCCCC3)o2)cc1	?	.	16µM*	-29%	-14%	?
CNc1sc(C(=O)c2cccs2)c(N)c1-c1nc2ccccc2s1	0%	13µM*	?	50µM*	-16%	-6%
Cc1nn(CC(=O)N2CCCCCC2)c(=O)c2nc(-c3ccccc3)sc12	-16%	.	.	.	.	.
CCC1=NN2C(=N)/C(=C\c3ccc(OCCOc4ccc(NC(C)=O)cc4)cc3)C(=O)N=C2S1	0%	7%	0%	-23%	23%	-28%
CCn1cc(Cl)c(C(=O)NNC(=O)CCn2cc([N+](=O)[O-])cn2)n1	21%	0%	-13%[59 µM]	-10%	30%	-4%
Cc1ccc(C(=O)/C=C/c2cc(C)c(O)c(C)c2)o1	33%	.	.	.	.	.
COC[C@H]1C[C@@H](NC(=O)CC(C)(C)C)[C@H](O)[C@@H]1O	81%[176 µM]	.	.	.	.	.
Cc1ncsc1CN1CC(N(CC(C)C)C2CCOCC2)C1	42%	.	.	.	.	.
CCc1ccc(S(=O)(=O)/N=C2\C=C(Nc3ccc(O)cc3)C(=O)c3ccccc32)cc1	.	-11%	7.1µM*	7.1µM*	10µM*	8.9µM*
O=C(Nc1ccc(Oc2ccc(Cl)cc2)cc1)c1ncn[nH]1	2%	14%	46%[59 µM]	-9%	29%	-2%
CCN1C(c2ccc(F)cc2)=CS/C1=C(\C#N)c1nnc2n1-c1ccccc1SC2	?	-23%	32µM*	?	-16%	?
Cc1csc(C(C#N)C(=O)c2cc3ccccc3o2)n1 (stereo not drawn)	-28%	50µM*	-23%[59 µM]	?	-11%	?
COCCn1c(C)cc(/C=C2\NC(=S)N(C)C2=O)c1C	?	-9%	10µM*	-51%	?	50µM*
CCOC(=O)C(C(C)=O)c1c(Br)c(O)c(O)c2c(C(=O)c3ccc(C)cc3)coc12 (stereo not drawn)	?	13µM*	?	?	?	40µM*
Cc1nc(C)c(C(=O)Nc2nc3c(C)cccc3s2)o1	?	50µM*	14µM*	35µM*	?	35µM*
c1cncc(Nc2cc3c(cn2)CN(Cc2ccc4[nH]ccc4c2)CCN3)c1	-4%[176 µM]	.	.	.	.	.
CC(C)NC(=O)c1cc2n(n1)C(C(F)(F)F)CC(c1ccco1)N2 (stereo not drawn)	-3%	10%	0%	-9%	17%	-5%
CC(C)NC(=O)Cc1ccc(-n2c(=O)c3ccccc3n(Cc3ccccc3)c2=O)cc1	3%	.	.	.	.	.
Cc1cccc2sc(NC(=O)C3=NN(c4ccccc4)C(=O)CC3)nc12	-2%	-2%	50µM*	-7%	36%	-3%
CCCCN1CCC(n2c(=O)[nH]c3ccccc32)CC1	.	.	9.5µM*	.	.	.
Cc1cc(C)cc(-n2ncc3c(=O)n(CC(O)COc4ccc(F)cc4)cnc32)c1 (stereo not drawn)	-5%	.	.	.	.	.
CCCCCCNc1ncnc2c1sc1nc(N3CCOCC3)c3c(c12)CCCC3	9%	.	11%[59 µM]	-3%	46%	4%
CCN1/C(=C\C=C2\C(=O)N(C)C(=S)N2C)Sc2ccccc21	-29%	40µM*	?	-29%[11.4 µM]	?	.

Screens (PubChem BioAssay)
